Results as given in PMC7862700, “An all-to-all approach to the identification of sequence-specific readers for epigenetic DNA modifications on cytosine”.

Columns and labels:
Experiment in all cases: DAPPL (digital affinity profiling via proximity ligation, sequencing); 10 mM Tris-HCl pH 7.5, 50 mM NaCl, 1 mM DTT, 4% glycerol, room temperature, 30 min; GST-TFs on glutathione beads, 16-mer random dsDNA library, 0.1% formaldehyde crosslink after washing; high values mean tight binding
Conditions in all cases: protein: recombinant; tags: N-terminal GST; dsDNA, one strand shown
ELK1 = target: T1, ELK1 (Homo sapiens, UniProt P19419 1-428)
T1 sequence: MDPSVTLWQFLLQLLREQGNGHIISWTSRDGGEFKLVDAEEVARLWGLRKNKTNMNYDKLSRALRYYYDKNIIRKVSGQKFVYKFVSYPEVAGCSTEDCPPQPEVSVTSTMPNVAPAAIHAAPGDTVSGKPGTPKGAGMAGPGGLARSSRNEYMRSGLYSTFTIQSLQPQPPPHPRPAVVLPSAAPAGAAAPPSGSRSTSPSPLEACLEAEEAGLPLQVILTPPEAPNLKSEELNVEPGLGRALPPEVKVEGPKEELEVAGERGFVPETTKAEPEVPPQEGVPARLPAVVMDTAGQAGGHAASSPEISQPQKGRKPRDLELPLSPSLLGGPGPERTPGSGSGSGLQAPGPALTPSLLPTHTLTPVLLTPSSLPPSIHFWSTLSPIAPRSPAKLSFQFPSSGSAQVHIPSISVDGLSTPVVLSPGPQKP
Summary of the method: (§1)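 Pools were built from human transcription factors expressed in yeast as GST fusions, captured on glutathione beads and DNA-barcoded, along with a tag-only sample. Incubation with 200 nmole of a 16-mer random double-stranded DNA library lasted 30 min at room temperature in Tris/NaCl/DTT/glycerol buffer, and was followed by washing, 0.1% formaldehyde crosslinking, proximity ligation, PCR amplification and Illumina NextSeq500 sequencing. Binding signal is the quotient of each hexamer's read frequency for a factor and its frequency for the tag-only sample.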

GABPA = target: T2, GABPA (Homo sapiens, UniProt Q06546 1-454)
T2 sequence: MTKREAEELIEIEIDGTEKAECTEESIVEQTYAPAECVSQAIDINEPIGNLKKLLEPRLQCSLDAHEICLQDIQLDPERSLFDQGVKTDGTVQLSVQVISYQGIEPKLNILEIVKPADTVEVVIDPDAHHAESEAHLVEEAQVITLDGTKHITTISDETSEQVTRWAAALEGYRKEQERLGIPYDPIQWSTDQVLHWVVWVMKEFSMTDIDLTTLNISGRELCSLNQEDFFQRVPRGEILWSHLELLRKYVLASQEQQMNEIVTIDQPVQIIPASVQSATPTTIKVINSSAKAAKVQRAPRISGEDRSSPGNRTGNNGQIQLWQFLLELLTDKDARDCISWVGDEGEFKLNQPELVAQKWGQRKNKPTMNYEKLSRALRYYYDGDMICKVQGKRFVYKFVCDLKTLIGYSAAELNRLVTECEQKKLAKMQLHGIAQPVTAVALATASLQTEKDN
Summary of the method: as §1

ERG = target: T3, ERG (Homo sapiens, UniProt P11308 1-479)
T3 sequence: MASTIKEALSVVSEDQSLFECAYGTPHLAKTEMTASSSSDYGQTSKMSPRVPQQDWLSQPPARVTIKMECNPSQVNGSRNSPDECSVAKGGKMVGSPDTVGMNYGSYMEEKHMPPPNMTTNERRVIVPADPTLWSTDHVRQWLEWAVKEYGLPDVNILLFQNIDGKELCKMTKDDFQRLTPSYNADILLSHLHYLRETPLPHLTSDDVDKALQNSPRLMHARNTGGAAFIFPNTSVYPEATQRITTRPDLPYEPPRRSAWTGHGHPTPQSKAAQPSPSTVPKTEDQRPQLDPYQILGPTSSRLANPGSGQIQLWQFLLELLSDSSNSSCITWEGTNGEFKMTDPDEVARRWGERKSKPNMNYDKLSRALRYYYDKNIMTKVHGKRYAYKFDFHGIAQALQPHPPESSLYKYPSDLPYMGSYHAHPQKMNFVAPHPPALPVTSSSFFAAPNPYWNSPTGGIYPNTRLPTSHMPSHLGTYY
Summary of the method: as §1

ELF1 = ELF1 (Homo sapiens, UniProt P32519 1-619)
Sequence of ELF1 (P32519 whole entry): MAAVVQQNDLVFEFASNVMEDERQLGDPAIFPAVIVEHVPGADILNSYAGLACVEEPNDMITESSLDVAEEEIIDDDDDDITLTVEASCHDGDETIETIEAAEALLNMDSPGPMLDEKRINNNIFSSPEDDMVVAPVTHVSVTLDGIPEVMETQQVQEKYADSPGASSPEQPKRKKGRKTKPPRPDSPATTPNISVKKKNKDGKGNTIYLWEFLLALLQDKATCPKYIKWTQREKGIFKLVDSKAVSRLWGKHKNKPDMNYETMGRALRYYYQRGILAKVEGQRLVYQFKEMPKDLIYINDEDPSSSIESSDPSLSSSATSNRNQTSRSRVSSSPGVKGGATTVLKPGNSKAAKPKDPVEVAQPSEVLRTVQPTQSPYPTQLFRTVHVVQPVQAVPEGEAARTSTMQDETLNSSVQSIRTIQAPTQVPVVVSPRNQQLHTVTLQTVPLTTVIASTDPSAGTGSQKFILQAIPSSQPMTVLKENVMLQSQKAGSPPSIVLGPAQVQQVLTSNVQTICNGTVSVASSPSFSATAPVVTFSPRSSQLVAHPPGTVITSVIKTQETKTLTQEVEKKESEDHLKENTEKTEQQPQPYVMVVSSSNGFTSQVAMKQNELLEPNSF
Summary of the method: as §1

SPI1 = SPI1 (Homo sapiens, UniProt P17947 1-270)
Summary of the method: as §1

ETV5 = ETV5 (Homo sapiens, UniProt P41161 1-510)
Sequence of ETV5 (P41161 whole entry): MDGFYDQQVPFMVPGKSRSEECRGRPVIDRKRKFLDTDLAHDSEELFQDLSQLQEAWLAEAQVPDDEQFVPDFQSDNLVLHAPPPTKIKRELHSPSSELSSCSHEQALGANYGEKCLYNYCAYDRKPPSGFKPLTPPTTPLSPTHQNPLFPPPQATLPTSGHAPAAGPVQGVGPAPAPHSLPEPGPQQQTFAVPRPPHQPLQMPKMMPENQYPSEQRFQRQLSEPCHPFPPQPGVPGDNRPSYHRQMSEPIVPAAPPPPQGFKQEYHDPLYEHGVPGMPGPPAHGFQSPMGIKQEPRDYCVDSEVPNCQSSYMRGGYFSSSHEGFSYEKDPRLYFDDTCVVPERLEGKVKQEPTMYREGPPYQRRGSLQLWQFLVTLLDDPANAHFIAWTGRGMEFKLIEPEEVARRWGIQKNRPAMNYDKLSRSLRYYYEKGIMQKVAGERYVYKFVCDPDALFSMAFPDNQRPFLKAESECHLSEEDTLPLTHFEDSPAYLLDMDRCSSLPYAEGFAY
Summary of the method: as §1

ELF4 = ELF4 (Homo sapiens, UniProt Q99607 1-663)
Sequence of ELF4 (Q99607 whole entry): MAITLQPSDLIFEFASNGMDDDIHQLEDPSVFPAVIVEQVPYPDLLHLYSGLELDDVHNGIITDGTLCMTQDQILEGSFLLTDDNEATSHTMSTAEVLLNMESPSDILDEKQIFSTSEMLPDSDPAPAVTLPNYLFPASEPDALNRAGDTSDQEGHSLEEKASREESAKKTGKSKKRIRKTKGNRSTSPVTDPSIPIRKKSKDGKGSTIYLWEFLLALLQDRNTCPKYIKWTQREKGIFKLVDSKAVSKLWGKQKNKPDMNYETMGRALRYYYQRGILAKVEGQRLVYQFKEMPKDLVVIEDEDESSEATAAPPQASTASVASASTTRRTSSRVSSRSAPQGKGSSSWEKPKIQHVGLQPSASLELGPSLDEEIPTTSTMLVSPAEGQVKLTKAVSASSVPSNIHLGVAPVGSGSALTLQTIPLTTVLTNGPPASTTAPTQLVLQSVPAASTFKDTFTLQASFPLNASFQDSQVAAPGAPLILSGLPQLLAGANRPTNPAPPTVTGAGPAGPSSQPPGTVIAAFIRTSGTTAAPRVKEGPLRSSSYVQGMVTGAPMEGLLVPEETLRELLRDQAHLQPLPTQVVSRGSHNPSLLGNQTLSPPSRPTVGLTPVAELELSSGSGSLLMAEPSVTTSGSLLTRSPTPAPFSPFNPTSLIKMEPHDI
Summary of the method: as §1

ELF3 = target: T4, ELF3 (Homo sapiens, UniProt P78545 1-371)
T4 sequence: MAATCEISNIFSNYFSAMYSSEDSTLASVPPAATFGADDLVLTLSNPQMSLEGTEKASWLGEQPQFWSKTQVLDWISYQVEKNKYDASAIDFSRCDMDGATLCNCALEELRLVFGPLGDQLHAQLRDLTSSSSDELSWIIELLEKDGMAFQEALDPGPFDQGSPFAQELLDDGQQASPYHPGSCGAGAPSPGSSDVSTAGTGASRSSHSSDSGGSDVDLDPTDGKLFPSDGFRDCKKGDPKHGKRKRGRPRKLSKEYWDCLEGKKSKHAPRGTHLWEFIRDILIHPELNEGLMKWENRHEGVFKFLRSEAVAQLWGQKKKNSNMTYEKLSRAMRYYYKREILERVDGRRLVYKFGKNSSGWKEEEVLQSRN
Summary of the method: as §1

ERF = target: T5, ERF (Homo sapiens, UniProt P50548 1-548)
T5 sequence: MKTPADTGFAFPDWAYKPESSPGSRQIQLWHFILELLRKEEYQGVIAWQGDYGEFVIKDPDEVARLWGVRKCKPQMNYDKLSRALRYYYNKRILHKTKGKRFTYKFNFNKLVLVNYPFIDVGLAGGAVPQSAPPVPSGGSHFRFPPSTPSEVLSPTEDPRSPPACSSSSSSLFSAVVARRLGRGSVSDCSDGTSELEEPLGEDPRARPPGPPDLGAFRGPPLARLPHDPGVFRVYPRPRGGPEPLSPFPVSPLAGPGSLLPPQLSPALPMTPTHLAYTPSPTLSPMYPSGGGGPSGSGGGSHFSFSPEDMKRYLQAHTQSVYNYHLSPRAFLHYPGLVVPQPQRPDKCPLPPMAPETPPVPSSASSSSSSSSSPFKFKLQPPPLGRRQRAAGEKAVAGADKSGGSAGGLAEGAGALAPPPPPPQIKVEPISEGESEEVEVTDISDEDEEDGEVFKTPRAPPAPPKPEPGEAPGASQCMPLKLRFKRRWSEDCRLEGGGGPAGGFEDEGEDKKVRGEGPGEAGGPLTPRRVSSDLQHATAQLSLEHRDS
Summary of the method: as §1

ETV3L = target: T6, ETV3L (Homo sapiens, UniProt Q6ZN32 1-361)
T6 sequence: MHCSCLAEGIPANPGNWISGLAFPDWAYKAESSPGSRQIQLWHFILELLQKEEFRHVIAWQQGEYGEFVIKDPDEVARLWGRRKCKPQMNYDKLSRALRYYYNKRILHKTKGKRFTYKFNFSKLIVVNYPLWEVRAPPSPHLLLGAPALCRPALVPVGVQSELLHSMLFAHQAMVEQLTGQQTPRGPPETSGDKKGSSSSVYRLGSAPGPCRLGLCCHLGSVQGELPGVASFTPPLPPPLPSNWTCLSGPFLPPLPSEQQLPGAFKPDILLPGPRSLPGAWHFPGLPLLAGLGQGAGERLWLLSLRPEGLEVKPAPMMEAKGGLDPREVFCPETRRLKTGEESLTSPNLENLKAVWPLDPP
Summary of the method: as §1

ETS2 = target: T7, ETS2 (Homo sapiens, UniProt P15036 1-469)
T7 sequence: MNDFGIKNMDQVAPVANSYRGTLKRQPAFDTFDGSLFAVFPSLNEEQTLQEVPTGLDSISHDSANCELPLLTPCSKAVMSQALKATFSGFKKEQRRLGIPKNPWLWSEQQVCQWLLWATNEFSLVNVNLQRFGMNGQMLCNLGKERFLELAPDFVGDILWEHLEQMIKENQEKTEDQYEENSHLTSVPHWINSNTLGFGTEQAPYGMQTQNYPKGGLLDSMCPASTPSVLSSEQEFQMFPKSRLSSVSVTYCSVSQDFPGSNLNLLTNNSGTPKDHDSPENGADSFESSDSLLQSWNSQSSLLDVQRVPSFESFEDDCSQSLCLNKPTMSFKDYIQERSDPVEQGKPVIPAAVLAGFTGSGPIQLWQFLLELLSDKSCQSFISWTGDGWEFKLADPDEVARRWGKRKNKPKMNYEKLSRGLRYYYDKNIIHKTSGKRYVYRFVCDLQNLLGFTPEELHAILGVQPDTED
Summary of the method: as §1

ETV3 = target: T8, ETV3 (Homo sapiens, UniProt P41162-2 1-143)
T8 sequence: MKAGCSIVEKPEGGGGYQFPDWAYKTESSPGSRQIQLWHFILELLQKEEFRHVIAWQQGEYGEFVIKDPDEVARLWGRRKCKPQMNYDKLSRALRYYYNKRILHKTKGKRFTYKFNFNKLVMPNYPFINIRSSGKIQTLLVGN
Summary of the method: as §1

SPIB = SPIB (Homo sapiens, UniProt Q01892 1-262)
Sequence of SPIB (Q01892 whole entry): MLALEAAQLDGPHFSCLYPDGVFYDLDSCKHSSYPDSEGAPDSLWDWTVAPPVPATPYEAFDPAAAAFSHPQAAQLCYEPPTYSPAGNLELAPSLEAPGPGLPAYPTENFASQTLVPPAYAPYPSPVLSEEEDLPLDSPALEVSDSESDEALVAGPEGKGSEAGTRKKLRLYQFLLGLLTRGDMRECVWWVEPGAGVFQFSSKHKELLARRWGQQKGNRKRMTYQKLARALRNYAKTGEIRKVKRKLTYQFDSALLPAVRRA
Summary of the method: as §1

ELK4 = target: T9, ELK4 (Homo sapiens, UniProt P28324-2 1-405)
T9 sequence: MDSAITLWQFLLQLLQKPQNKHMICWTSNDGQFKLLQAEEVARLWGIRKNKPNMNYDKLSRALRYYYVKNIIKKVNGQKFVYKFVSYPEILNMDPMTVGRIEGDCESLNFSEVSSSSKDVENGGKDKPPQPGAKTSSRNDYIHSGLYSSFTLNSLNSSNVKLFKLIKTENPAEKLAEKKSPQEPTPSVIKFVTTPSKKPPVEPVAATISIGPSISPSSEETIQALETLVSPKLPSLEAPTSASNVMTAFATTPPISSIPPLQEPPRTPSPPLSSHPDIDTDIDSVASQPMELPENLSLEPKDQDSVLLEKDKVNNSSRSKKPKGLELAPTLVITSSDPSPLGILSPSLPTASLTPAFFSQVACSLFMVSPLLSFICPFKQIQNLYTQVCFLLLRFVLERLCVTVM
Summary of the method: as §1

ETV7 = target: T10, ETV7 (Homo sapiens, UniProt Q9Y603 1-341)
T10 sequence: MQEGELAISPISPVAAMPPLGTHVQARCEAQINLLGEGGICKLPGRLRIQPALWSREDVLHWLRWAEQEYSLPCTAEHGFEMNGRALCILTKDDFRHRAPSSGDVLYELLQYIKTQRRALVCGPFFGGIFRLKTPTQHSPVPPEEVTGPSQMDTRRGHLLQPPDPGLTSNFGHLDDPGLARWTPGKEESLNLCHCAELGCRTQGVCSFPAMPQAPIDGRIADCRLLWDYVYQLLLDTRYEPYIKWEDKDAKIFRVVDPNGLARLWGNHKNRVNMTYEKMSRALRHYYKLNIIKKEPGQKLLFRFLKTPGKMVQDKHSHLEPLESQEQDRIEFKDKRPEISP
Summary of the method: as §1

ETV6 = ETV6 (Homo sapiens, UniProt P41212 1-452)
Sequence of ETV6 (P41212 whole entry): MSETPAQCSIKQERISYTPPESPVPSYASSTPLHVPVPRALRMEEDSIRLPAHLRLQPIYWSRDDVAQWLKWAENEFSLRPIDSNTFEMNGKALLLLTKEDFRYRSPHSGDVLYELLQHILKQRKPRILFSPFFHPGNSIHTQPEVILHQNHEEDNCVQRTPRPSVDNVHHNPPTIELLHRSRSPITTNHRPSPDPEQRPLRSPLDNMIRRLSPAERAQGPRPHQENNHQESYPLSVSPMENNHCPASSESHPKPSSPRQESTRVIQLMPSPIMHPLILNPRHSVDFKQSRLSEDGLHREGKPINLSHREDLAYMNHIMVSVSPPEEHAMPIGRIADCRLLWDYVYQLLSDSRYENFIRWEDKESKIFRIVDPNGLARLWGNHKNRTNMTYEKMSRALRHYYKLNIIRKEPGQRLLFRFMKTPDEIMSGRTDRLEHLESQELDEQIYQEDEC
Summary of the method: as §1

Sequence	binding signal (ELK1)	binding signal (GABPA)	binding signal (ERG)	binding signal (ELF1)	binding signal (SPI1)	binding signal (ETV5)	binding signal (ELF4)	binding signal (ELF3)	binding signal (ERF)	binding signal (ETV3L)	binding signal (ETS2)	binding signal (ETV3)	binding signal (SPIB)	binding signal (ELK4)	binding signal (ETV7)	binding signal (ETV6)
CCCAAG	1.07 fold enrichment (6-mer frequency, TF over GST control)	1.07 fold enrichment (6-mer frequency, TF over GST control)	1.04 fold enrichment (6-mer frequency, TF over GST control)	1.06 fold enrichment (6-mer frequency, TF over GST control)	1.03 fold enrichment (6-mer frequency, TF over GST control)	1.01 fold enrichment (6-mer frequency, TF over GST control)	1.03 fold enrichment (6-mer frequency, TF over GST control)	1.12 fold enrichment (6-mer frequency, TF over GST control)	1.06 fold enrichment (6-mer frequency, TF over GST control)	1.01 fold enrichment (6-mer frequency, TF over GST control)	1 fold enrichment (6-mer frequency, TF over GST control)	1.03 fold enrichment (6-mer frequency, TF over GST control)				
CGCGTA		1.01 fold enrichment (6-mer frequency, TF over GST control)				1 fold enrichment (6-mer frequency, TF over GST control)	1.08 fold enrichment (6-mer frequency, TF over GST control)			1.01 fold enrichment (6-mer frequency, TF over GST control)			1.05 fold enrichment (6-mer frequency, TF over GST control)	1.07 fold enrichment (6-mer frequency, TF over GST control)	1.07 fold enrichment (6-mer frequency, TF over GST control)	1.01 fold enrichment (6-mer frequency, TF over GST control)
